{"source": "PubChem BioAssay (NCATS)", "note": "Records with an inconclusive call do not appear. Entries that show only a call come without a potency. Calls of active or inactive are those of the source. Calls follow the shape of the dose curve; as a rule, active = well fitted activation curve with a large enough effect in the main read-out, with a control signal flat (not every such curve was filed as active); inconclusive = small, poorly fitted or top-dose-only effect, or effect the other way, or a change in a side signal; inactive = flat fitted curve, though single readings scatter. Residues, ends and D or L forms follow the SMILES beside them.", "data": [{"target": "3',5'-cyclic-AMP phosphodiesterase 4B (Homo sapiens) (UniProt Q07343)", "sequence (Q07343 whole entry, looked up)": "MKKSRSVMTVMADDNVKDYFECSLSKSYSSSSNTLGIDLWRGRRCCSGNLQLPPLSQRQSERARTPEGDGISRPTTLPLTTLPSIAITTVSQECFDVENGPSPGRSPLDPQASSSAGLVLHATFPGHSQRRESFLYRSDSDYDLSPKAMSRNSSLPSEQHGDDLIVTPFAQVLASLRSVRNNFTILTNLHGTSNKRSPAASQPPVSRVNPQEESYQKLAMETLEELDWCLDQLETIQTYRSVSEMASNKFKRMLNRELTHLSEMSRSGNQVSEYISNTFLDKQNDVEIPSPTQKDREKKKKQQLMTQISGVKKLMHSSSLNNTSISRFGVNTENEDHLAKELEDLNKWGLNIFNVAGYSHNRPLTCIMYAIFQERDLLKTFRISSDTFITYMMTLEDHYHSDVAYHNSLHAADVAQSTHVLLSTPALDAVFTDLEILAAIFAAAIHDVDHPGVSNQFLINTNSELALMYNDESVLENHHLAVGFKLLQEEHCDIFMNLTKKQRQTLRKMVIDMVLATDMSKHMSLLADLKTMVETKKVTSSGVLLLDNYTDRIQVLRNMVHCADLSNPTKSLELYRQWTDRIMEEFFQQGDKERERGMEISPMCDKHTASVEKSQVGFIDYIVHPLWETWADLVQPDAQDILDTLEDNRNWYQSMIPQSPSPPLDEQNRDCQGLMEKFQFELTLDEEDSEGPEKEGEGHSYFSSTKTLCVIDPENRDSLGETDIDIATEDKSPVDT", "experiment": "qHTS Assay for Inhibitors of PDE-IV (AID 607)", "conditions": "HEK293 ACTOne CNG channel cells, membrane potential fluorescence; series mostly up to 22.9 µM", "summary_of_the_method": "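Live HEK293 cells with a modified cyclic nucleotide-gated (CNG) channel report intracellular cAMP via membrane-potential dye fluorescence (ex 535/em 590 nm). Endogenous PDE-IV was targeted. Compounds were tested at up to 22.9 uM final; RO 20-1724 100 uM served as control.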", "values": [{"smiles": "C[C@@H](N1CCOCC1)[C@@](O)(c1ccccc1)c1ccccn1", "Potency": "inactive"}, {"smiles": "O=C(O)c1ccccc1C1c2ccccc2Oc2ccccc21", "Potency": "inactive"}, {"smiles": "C[C@@H](CS(=O)(=O)Cc1ccccc1)C(N)=O", "Potency": "inactive"}, {"smiles": "Nc1cccc2cc(S(=O)(=O)Nc3ccc(C(=O)O)cc3)ccc12", "Potency": "inactive"}, {"smiles": "Nc1c(OCC(=O)O)ccc2cc(S(=O)(=O)O)ccc12", "Potency": "inactive"}, {"smiles": "O=C(O)c1nn(-c2ccc(Cl)cc2)c2c1C(=O)c1ccccc1C2=O", "Potency": "inactive"}, {"smiles": "CN1CCCN(C)C1c1cc([N+](=O)[O-])ccc1O", "Potency": "inactive"}, {"smiles": "Cc1cc(Cl)ccc1OCC(=O)Nc1nc(N)nc(N)n1", "Potency": "inactive"}, {"smiles": "CC(=O)N[C@H](Cc1ccc(O)cc1)C(=O)O", "Potency": "inactive"}, {"smiles": "O=C(O)c1ccccc1C(=O)Nc1cc2c(cc1Br)-c1ccccc1C2=O", "Potency": "inactive"}, {"smiles": "[O-][N+]1(CC[N+]2([O-])CCCCC2)CCCCC1", "Potency": "inactive"}, {"smiles": "COc1ccc([C@H](O)c2ccccn2)cc1", "Potency": "inactive"}, {"smiles": "O=c1[nH]cc(CS(=O)(=O)Cc2c[nH]c(=O)[nH]c2=O)c(=O)[nH]1", "Potency": "inactive"}, {"smiles": "O=C(O)c1ccc(Nc2ccnc3cc(Cl)ccc23)cc1O", "Potency": "inactive"}, {"smiles": "N#CC(CC(=O)O)=C(c1ccccc1)c1ccccc1", "Potency": "inactive"}, {"smiles": "N[C@H]1[C@@H](C(=O)O)[C@H]2C=C[C@H]1C2", "Potency": "inactive"}, {"smiles": "N[C@H](CO)C(=O)NCC(=O)O", "note": "(HELM PEPTIDE1{[dS].G}$$$$V2.0)", "Potency": "inactive"}, {"smiles": "COC(=O)CCCC(=O)O", "Potency": "inactive"}, {"smiles": "N#C[C@H]1CN[C@H](N)N[C@@H]1N", "Potency": "inactive"}, {"smiles": "NC(N)=N/N=C\\c1ccc(O)c(C(=O)O)c1", "Potency": "inactive"}, {"smiles": "O=C(O)CNCCc1ccccc1", "Potency": "inactive"}, {"smiles": "Oc1ccc(Cl)cc1C=Nc1cnc2ccccc2c1", "Potency": "inactive"}, {"smiles": "O=C1C2[C@@H](c3ccccc3)N[C@@H](c3ccccc3)C1[C@H](c1ccccc1)N[C@H]2c1ccccc1", "Potency": "inactive"}, {"smiles": "O=CN1CCN(C[C@H](O)CN2CCCCC2)CC1", "Potency": "inactive"}, {"smiles": "CC(=O)O[C@H]1CC[C@@]2(C)[C@@H](CC[C@H]3[C@H]2CC(=O)[C@@]2(C)[C@@H]3C[C@H]3CC(C)=CC(=O)[C@H]32)C1", "Potency": "inactive"}, {"smiles": "Nc1nccc(Nc2ccc(S(N)(=O)=O)cc2)n1", "Potency": "inactive"}, {"smiles": "COc1ccc(/C=N\\NC(=O)O)cc1", "Potency": "inactive"}, {"smiles": "Cc1ccc(N2CCN(CCC(=O)O)CC2)cc1", "Potency": "inactive"}, {"smiles": "O=C(O)[C@@H]1[C@@H](C(=O)NCc2ccccn2)[C@@H]2C=C[C@@H]1O2", "Potency": "inactive"}, {"smiles": "O=C(O)c1ccc(C(=O)c2ccccc2)c(C(=O)O)c1", "Potency": "inactive"}, {"smiles": "O=C1[C@@H]2[C@@H]3C=C[C@H]([C@@H]2C(=O)N1CN1CCSCC1)[C@@H]1[C@@H]2C(=O)N(CN4CCSCC4)C(=O)[C@@H]2[C@H]31", "Potency": "inactive"}, {"smiles": "O=C(NCc1cccnc1)[C@@H]1[C@@H](C(=O)O)[C@H]2CC[C@@H]1O2", "Potency": "inactive"}, {"smiles": "CC(=O)[C@@H](C)CCO[C@@]1(C)OCC[C@@H]1C", "Potency": "inactive"}, {"smiles": "O=C(O)[C@@H](Cc1c[nH]c2ccccc12)C(=O)NO", "Potency": "inactive"}, {"smiles": "CCCCn1cnc2c(SC)ncnc21", "Potency": "inactive"}, {"smiles": "Cc1cc2ccc(OC(=O)c3ccc(N=C(N)N)cc3)cc2oc1=O", "Potency": "inactive"}, {"smiles": "O=C(O)CSc1cc(-c2ccccc2)nc2ccccc12", "Potency": "inactive"}, {"smiles": "O=C(O)c1ccccc1CN1CCC[C@@H](C(=O)O)C1", "Potency": "inactive"}, {"smiles": "NS(=O)(=O)c1ccc(NCc2cnc3ccccc3n2)cc1", "Potency": "inactive"}]}]}
